Measurements from the supplement of paper PMC11732987, “Enantioselective OTUD7B fragment discovery through chemoproteomics screening and high-throughput optimisation” (Communications Chemistry, 2025).

Legend:
Test in all cases: log2 ratio of Biotin-Ahx-Ub-VS probe labelling (fragment/DMSO); higher = less target engagement (more negative = stronger competition), active = hit call of the paper (q ≤ 0.05, log2 ratio ≤ -1)
Conditions in all cases: compound concentration: 200 uM; treatment time: 3 h
[1] = target: T1, ALG13 (UniProt Q9NP73)
T1 sequence (whole entry): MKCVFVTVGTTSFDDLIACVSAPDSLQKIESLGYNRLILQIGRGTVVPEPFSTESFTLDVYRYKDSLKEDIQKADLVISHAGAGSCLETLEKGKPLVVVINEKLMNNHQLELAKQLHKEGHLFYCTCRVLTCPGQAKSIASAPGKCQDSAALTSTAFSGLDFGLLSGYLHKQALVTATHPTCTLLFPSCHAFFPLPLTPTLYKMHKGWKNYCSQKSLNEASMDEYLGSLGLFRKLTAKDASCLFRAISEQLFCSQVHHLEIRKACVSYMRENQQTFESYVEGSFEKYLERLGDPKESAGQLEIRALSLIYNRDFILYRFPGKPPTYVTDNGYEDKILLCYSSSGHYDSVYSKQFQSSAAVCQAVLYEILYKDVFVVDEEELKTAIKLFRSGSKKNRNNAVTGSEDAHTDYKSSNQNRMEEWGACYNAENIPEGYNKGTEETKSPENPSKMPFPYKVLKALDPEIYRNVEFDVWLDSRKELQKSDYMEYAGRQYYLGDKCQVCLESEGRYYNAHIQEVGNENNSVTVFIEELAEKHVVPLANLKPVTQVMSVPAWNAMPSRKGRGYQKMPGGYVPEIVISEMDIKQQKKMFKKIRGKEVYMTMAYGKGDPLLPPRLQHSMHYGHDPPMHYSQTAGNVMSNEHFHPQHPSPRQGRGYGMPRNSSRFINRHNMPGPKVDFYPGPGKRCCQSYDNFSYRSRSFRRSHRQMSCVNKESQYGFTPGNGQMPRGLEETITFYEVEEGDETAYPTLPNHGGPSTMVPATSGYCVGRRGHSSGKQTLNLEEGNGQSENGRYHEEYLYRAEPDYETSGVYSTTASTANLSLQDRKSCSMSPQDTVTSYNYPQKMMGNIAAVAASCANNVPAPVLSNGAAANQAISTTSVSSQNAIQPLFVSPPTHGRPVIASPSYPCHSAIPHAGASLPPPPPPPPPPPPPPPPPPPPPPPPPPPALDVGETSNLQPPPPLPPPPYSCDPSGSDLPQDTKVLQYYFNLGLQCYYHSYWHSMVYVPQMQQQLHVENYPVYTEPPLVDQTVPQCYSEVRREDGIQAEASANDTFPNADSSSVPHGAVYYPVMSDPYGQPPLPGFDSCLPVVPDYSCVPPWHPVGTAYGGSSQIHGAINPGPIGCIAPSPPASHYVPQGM
Method in brief: (§1)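 Labelled DUBs were enriched with NeutrAvidin, digested with LysC and trypsin, and run by diaPASEF LC-MS/MS. The labelling used Biotin-Ahx-Ub-VS at 0.5 µM final for 1 h on HEK293T lysate (495 µg per sample) previously treated in triplicate with fragment at 200 µM or vehicle for 3 h. Values are average log2 fragment/vehicle ratios by unpaired t-test on global-median-normalised Spectronaut quantities of proteins with ≥2 unique peptides.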

[2] = target: ATXN3 (UniProt P54252)
Sequence of ATXN3 (P54252 whole entry): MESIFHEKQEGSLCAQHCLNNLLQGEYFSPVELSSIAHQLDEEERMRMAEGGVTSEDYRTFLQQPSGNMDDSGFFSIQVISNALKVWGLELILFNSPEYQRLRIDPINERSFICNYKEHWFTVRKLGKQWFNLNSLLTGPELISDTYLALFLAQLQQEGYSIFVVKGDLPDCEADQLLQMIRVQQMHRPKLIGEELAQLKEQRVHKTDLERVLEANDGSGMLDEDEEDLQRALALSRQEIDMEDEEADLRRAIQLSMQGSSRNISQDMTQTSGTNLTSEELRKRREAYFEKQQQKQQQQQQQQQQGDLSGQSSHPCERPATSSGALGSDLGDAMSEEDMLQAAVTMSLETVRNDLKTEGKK
Method in brief: as §1

[3] = target: T2, BAP1 (UniProt Q92560)
T2 sequence (whole entry): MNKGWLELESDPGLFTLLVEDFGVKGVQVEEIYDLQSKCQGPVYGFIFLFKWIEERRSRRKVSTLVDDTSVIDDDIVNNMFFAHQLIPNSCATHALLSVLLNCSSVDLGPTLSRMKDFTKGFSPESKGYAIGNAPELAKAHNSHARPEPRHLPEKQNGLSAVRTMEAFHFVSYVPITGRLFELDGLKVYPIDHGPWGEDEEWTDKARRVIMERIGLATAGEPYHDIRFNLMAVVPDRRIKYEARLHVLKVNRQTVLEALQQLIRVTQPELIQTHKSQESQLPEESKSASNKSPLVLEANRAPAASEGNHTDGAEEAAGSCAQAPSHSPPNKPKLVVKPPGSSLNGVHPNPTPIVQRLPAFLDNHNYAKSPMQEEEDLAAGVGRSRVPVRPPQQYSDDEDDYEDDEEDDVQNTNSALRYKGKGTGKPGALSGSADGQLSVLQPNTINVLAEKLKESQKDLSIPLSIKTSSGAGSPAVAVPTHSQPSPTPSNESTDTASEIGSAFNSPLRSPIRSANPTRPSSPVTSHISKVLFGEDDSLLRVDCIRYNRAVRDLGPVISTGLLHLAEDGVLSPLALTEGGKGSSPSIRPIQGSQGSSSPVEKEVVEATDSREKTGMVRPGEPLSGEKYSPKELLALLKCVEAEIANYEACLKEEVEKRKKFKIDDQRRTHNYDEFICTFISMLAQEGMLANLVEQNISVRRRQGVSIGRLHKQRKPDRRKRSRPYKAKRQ
Method in brief: as §1

[4] = target: EIF3F (UniProt O00303)
Sequence of EIF3F (O00303 whole entry): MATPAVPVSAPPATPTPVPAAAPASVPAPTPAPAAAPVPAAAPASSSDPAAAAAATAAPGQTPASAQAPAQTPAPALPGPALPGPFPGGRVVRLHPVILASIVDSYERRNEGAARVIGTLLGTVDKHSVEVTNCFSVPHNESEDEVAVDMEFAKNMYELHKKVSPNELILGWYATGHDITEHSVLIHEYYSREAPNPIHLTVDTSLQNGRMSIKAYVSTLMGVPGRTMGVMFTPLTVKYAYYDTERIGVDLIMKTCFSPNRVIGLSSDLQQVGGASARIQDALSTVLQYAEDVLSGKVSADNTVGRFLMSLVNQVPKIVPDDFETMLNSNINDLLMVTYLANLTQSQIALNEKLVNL
Method in brief: as §1

[5] = target: EIF3H (UniProt O15372)
Sequence of EIF3H (O15372 whole entry): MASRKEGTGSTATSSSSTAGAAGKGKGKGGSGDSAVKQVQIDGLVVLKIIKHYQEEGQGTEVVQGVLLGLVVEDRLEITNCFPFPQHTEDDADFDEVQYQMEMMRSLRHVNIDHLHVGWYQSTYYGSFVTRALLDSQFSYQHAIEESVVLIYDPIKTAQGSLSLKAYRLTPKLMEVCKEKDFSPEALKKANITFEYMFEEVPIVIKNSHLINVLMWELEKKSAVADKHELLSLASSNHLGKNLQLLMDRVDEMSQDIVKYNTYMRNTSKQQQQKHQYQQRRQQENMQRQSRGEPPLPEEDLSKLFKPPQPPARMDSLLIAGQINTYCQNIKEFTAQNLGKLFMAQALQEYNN
Method in brief: as §1

[6] = target: T3, FAM105A (UniProt Q9NUU6)
T3 sequence (whole entry): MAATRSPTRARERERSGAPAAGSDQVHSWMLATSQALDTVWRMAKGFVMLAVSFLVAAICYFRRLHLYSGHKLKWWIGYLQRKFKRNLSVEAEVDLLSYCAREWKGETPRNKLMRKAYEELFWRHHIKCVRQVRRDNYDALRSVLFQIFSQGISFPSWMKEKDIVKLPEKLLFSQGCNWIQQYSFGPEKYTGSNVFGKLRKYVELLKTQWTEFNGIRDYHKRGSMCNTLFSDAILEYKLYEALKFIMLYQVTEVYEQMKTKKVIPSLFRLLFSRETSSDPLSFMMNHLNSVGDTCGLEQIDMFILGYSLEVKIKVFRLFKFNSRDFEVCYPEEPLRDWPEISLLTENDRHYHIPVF
Method in brief: as §1

[7] = target: OTUB1 (UniProt Q96FW1)
Sequence of OTUB1 (Q96FW1 whole entry): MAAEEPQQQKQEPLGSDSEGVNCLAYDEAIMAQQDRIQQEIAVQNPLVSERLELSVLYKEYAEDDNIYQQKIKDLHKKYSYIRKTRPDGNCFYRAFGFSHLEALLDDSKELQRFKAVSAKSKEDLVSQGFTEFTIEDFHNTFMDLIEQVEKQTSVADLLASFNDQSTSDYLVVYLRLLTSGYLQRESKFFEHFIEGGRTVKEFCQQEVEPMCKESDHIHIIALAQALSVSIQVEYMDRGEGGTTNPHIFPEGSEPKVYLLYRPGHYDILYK
Method in brief: as §1

[8] = target: T4, OTUD4 (UniProt Q01804)
T4 sequence (whole entry): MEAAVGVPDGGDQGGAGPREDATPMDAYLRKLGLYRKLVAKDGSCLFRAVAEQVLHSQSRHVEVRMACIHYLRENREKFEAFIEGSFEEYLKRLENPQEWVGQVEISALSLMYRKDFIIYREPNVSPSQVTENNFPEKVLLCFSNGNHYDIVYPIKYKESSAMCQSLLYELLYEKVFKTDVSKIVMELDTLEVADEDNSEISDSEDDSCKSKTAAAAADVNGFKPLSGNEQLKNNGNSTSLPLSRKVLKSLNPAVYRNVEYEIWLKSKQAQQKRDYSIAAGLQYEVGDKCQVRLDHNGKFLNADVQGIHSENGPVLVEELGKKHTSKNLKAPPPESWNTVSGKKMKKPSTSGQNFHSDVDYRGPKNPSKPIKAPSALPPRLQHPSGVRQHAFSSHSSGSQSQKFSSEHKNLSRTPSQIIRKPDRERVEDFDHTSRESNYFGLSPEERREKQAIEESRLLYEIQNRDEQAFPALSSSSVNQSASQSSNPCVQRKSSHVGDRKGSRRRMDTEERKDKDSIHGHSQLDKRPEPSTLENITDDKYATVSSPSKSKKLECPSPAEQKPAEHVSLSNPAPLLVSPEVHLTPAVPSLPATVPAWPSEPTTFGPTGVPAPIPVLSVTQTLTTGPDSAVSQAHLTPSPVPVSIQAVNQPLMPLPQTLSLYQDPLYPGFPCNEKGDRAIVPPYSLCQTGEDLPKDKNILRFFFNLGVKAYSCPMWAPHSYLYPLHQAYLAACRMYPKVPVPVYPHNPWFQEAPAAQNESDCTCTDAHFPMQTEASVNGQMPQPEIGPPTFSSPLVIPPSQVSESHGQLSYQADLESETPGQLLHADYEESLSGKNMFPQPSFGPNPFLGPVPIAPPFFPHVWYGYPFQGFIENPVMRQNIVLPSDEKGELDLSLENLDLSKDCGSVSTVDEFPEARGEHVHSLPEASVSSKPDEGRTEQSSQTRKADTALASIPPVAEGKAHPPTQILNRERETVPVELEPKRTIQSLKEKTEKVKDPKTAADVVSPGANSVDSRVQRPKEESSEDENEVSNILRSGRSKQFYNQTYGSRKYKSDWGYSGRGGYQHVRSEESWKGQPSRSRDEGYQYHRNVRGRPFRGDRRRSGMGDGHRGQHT
Method in brief: as §1

[9] = target: T5, OTUD5 (UniProt Q96G74)
T5 sequence (whole entry): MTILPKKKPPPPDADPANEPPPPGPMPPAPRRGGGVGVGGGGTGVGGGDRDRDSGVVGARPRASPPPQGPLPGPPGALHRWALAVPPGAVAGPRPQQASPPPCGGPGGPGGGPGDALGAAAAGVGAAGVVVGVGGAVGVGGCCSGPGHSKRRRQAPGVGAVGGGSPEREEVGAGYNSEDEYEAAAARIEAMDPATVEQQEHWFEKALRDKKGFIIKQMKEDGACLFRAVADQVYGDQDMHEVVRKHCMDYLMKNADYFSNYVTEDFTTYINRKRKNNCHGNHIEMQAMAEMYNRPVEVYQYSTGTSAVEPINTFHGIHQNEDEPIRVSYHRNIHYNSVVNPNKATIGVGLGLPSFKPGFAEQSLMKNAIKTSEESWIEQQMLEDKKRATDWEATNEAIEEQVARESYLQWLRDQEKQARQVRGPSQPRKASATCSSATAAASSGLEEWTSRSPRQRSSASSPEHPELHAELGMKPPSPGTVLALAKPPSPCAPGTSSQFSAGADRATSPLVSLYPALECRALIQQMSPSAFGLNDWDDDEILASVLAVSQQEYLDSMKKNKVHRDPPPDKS
Method in brief: as §1

Measured: log2 ratio of Biotin-Ahx-Ub-VS probe labelling

O=C(CCl)NCCC1COCCO1 (stereo not given)
inactive: [1] -0.267 | [2] -0.282 | [4] -0.44 | [5] 0.24 | [6] -0.278 | [7] -0.233 | [8] -0.214 | [9] -0.165
active: [3] -1.01

CNC(=O)C1CCN(C(=O)CCl)CC1
inactive: [1] 0.0075 | [2] -0.0902 | [3] -0.309 | [4] -0.0903 | [5] 0.232 | [6] 0.31 | [7] -0.105 | [8] 0.0041 | [9] -0.381

C[C@H]1CN(C(=O)CCl)CCN1C(=O)c1cnn(C)c1.Cl
inactive: [1] 0.134 | [2] -0.631 | [3] -0.356 | [4] 0.132 | [5] 0.0411 | [6] 0.375 | [7] -0.204 | [8] -0.236 | [9] -0.326

NC(=O)C1CCCCN1C(=O)CCl (stereo not given)
inactive: [1] 0.0736 | [2] -0.889 | [3] -0.748 | [4] 0.103 | [5] 0.0122 | [6] -0.18 | [7] -0.182 | [8] -0.464 | [9] -0.638

CC1CN(c2ccc(NC(=O)CCl)cc2)CC(C)O1 (stereo not given)
inactive: [1] -0.442 | [2] -0.412 | [4] -0.0748 | [5] 0.0832 | [6] 0.115 | [7] 0.133 | [8] -0.357 | [9] -0.371
active: [3] -2.48

Cl.O=C(CCl)NCc1ccnc(Oc2ccccc2F)c1
inactive: [1] 0.177 | [2] -0.51 | [4] -0.072 | [5] -0.589 | [6] -0.0684 | [7] -0.232 | [8] -0.244 | [9] -0.524
active: [3] -3.99

CNC(=O)C1(NC(=O)CCl)CCCCC1
inactive: [1] -1.06 | [2] -0.161 | [4] -0.192 | [5] 0.0858 | [6] -0.00491 | [7] 0.0146 | [8] -0.439 | [9] -0.0782
active: [3] -1.12

O=C(CCl)N[C@H]1CCS(=O)(=O)c2ccccc21
inactive: [1] -0.0339 | [2] -0.224 | [4] -0.052 | [5] 0.251 | [6] -0.522 | [7] 0.161 | [9] -0.117
active: [3] -2.12 | [8] -1.08

O=C(CCl)N1CCC(O)(Cc2ccc(F)cc2)C1 (stereo not given)
inactive: [1] -0.581 | [2] -0.456 | [3] -0.845 | [4] -0.133 | [5] -0.189 | [6] -0.0755 | [7] -0.0952 | [8] -0.135 | [9] -0.233

O=C(CCl)N1CCOCC1C1CC1 (stereo not given)
inactive: [2] -0.209 | [3] -0.299 | [4] -0.527 | [5] 0.16 | [6] 0.635 | [7] -0.181 | [8] -0.865 | [9] -0.313
active: [1] -1.36

N#Cc1ccc(CNC(=O)CCl)cc1
active: [3] -3.38
inactive: [1] -0.583 | [2] -0.171 | [4] -0.0324 | [5] 0.142 | [6] -0.00692 | [7] -0.0861 | [8] -0.138 | [9] -0.348

CC1(NC(=O)CCl)CCS(=O)(=O)C1 (stereo not given)
inactive: [1] -0.0745 | [2] -0.753 | [4] -0.345 | [5] 0.186 | [6] 0.0573 | [7] -0.246 | [8] -0.934 | [9] -0.673
active: [3] -1.37

COc1cccc(CN(C)C(=O)CCl)c1
inactive: [1] -0.0162 | [2] -0.781 | [4] 0.0528 | [5] -0.0896 | [6] -0.419 | [7] 0.00861 | [8] -0.462 | [9] -0.999
active: [3] -2.68

Cl.O=C(CCl)N[C@H]1C[C@@H](n2cccn2)C1
inactive: [1] -0.266 | [2] -0.161 | [4] -0.862 | [5] 0.149 | [6] -0.138 | [7] -0.581 | [8] -0.0468 | [9] -0.587
active: [3] -1.24

O=C(CCl)NCc1noc(C2CC2)n1
inactive: [1] 0.174 | [2] -0.198 | [4] -0.262 | [5] 0.143 | [6] 0.00371 | [7] -0.305 | [8] -0.405 | [9] -0.391
active: [3] -1.08
